Assay [1] can be described thus: TOX21_p53_BLA_p2_viability: Viability Assessment in the Tox21 HCT-116 p53 Agonism Beta-lactamase Assay, Phase 2 (AID 2283591).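 Also: compound exposure lasted 16 h at 37 °C; actives lower the ATP signal meaning cytotoxicity.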 The method, boiled down:
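HCT116 p53-bla cells, 4000/well, dosed after 5 h plating (217-fold dilution of DMSO stocks) and incubated 16 h at 37C. Viability taken as cellular ATP by CellTiter-Glo luminescence after 30 min RT; signal loss marks cytotoxicity.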

Assay [2] has as its target Cellular tumor antigen p53 (Homo sapiens) (UniProt P04637). As to the kind of experiment: TOX21_p53_BLA_p2_ratio: Tox21 HCT-116 p53 Agonism Beta-lactamase Assay, Ratio, Phase 2 (AID 2283592). The method, boiled down:
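Cleaved-to-uncleaved substrate ratio (460 vs 530 nm) measured in HCT116 cells with an inducible beta-lactamase reporter linked to p53 activity. Compounds incubated 16 h at 37C before 2 h room-temperature CCF4-AM loading.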

Assay [3] in a line: TOX21_p53_BLA_p3_viability: Viability Assessment in the Tox21 HCT-116 p53 Agonism Beta-lactamase Assay, Phase 3 (AID 2283593).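 Also: cells exposed to compound for 16 h before reading.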 The method, boiled down: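 HCT116 cells, 4000/well, dosed 5 h after plating by pin transfer (217-fold dilution from DMSO stock) and incubated 16 h at 37C, 5% CO2. Viability read as ATP luminescence with CellTiter-Glo after 30 min at room temperature.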

The nature of assay [4]: TOX21_p53_BLA_p4_viability: Viability Assessment in the Tox21 HCT-116 p53 Agonism Beta-lactamase Assay, Phase 4 (AID 2283597).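 Also: hits lower the luminescence signal meaning cytotoxicity.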 The method, boiled down: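 Viability is taken as cellular ATP: after 16 h compound exposure of HCT116 cells and a 2 h room-temperature CCF4-AM substrate step, CellTiter-Glo reagent is added and luminescence is measured 30 min later.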
The target of assay [5] is Cellular tumor antigen p53 (Homo sapiens) (UniProt P04637). The assay can be described thus: TOX21_p53_BLA_p5_ratio: Tox21 HCT-116 p53 Agonism Beta-lactamase Assay, Ratio, Phase 5 (AID 2283599). The method, boiled down: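 HCT-116 p53-bla cells (4000/well) plated 5 h, dosed with compound (217-fold DMSO dilution) for 16 h at 37 C; CCF4-AM substrate 2 h at room temperature. Activity is the 460/530 nm emission ratio (405 nm excitation), fitted in gain-of-signal direction versus DMSO.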
Chain of Cellular tumor antigen p53 (Homo sapiens) (P04637 whole entry, looked up): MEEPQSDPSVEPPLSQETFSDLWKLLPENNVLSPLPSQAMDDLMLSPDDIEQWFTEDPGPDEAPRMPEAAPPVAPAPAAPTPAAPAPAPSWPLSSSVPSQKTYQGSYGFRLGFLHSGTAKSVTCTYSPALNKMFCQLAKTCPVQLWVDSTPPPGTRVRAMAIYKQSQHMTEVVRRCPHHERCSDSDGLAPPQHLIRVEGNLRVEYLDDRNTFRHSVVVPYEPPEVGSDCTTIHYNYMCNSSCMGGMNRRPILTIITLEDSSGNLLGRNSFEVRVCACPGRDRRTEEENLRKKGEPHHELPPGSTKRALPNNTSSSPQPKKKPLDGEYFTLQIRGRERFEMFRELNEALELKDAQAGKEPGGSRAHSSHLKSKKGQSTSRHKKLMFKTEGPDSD

The nature of assay [6]: TOX21_p53_BLA_p5_viability: Viability Assessment in the Tox21 HCT-116 p53 Agonism Beta-lactamase Assay, Phase 5 (AID 2283600). The method, boiled down:
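Viability is taken from cellular ATP content, measured by luciferase luminescence in the same wells after the beta-lactamase ratio read. Cells are seeded at 4000 per well and exposed to DMSO-dissolved compounds, diluted 217-fold, for 16 h.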

Assay [7] addresses Cellular tumor antigen p53 (Homo sapiens) (UniProt P04637). The assay can be described thus: TOX21_p53_BLA_p4_ratio: Tox21 HCT-116 p53 Agonism Beta-lactamase Assay, Ratio, Phase 4 (AID 2283601). The method, boiled down:
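HCT-116 p53 beta-lactamase reporter cells (4000/well) preincubated 5 h, then compound (217-fold dilution of DMSO stock) for 16 h at 37C. CCF4-AM substrate added 2 h at room temperature; 460/530 nm emission ratio fitted upward versus DMSO.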

In assay [8] the target is Thyroid hormone receptor alpha (Rattus norvegicus) + Thyroid hormone receptor beta (Rattus norvegicus) (UniProt P18113+P63059). The assay can be described thus: TOX21_TR_LUC_GH3_Antagonist_Followup: Tox21 GH3 Thyroid Hormone Receptor Antagonism Luciferase Follow-Up Assay (AID 2283942). The method, boiled down: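 Luminescence read-out (ONE-Glo, 30 min at room temperature) in GH3 reporter cells challenged with 1.0 nM T3 final. Compounds ran at 92 uM to 5nM over 15 concentrations for 24 h; DMSO served as negative control and baseline.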

The next assay concerns the target THRA (gene 7067) (UniProt P10827). As to the kind of experiment: TOX21_TRA_COA_Antagonist_Followup_ratio: Tox21 Thyroid Hormone Receptor alpha Antagonism through Coactivator Recruitment Follow-Up Assay, Ratio (AID 2283953). The method, boiled down:
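We measured antagonism of T3-type coactivator recruitment using a TR-FRET ratio (emission 520 and 495 nm) between a Tb-labelled anti-GST antibody on TRα LBD (2.5 nM) and SRC-2 peptide (200 nM). Activity was scaled between DMSO and T3 wells.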

The target of assay [9] is THRB (gene 7068) (UniProt P10828). The assay can be described thus: TOX21_TRB_BLA_Antagonist_Followup_ratio: Tox21 Thyroid Hormone Receptor beta Antagonism Beta-lactamase (BLA) Follow-Up Assay, Ratio (AID 2283958). The method, boiled down: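 Read-out: blue/green (460:530 nm) ratio of cleaved to uncleaved CCF4-AM after 2 h at room temperature, fitted against DMSO baseline. HEK293T UAS-bla cells carrying GAL4-human TRβ LBD were exposed 18 h, 37C/5% CO2.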
Chain of THRB (gene 7068) (P10828 whole entry, looked up, the tested form may be a part): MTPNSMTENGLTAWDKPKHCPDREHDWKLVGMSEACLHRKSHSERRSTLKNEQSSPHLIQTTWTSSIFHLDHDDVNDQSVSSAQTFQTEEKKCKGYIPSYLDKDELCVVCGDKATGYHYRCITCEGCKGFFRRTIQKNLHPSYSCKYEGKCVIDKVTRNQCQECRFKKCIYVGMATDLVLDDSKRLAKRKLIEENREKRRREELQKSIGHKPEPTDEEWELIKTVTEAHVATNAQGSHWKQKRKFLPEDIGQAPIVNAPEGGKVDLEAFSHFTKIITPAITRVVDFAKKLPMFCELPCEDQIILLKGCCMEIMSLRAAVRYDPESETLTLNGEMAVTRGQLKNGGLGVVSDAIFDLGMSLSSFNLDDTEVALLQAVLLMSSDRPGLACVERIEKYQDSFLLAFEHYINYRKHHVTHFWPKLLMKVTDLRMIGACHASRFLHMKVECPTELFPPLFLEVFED

Assay [10] can be described thus: TOX21_TRB_BLA_Antagonist_Followup_viability: Viability Assessment in the Tox21 Thyroid Hormone Receptor beta Antagonism Beta-lactamase (BLA) Follow-Up Assay (AID 2283961). The method, boiled down: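 Cytotoxicity is measured in parallel with the antagonist-mode TRβ beta-lactamase screen, using ATP-coupled luciferase luminescence. Engineered HEK293T cells are treated for 18 h with 11-point compound series in triplicate.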

In assay [11] the target is THRB (gene 7068) (UniProt P10828). As to the kind of experiment: TOX21_TRB_COA_Antagonist_Followup_ratio: Tox21 Thyroid Hormone Receptor beta Antagonism through Coactivator Recruitment Follow-Up Assay, Ratio (AID 2283967). The method, boiled down:
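GST-TRb LBD 5.0 nM + 0.10% BSA, compound added; fluorescein-SRC-2 peptide 200 nM, Tb-anti-GST Ab 2 nM. TR-FRET, ex 340 / em 520:495 ratio. Norm: DMSO 0%, T3 100%.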

The nature of assay [12]: TOX21_TR_RXR_BLA_Antagonist_Followup_viability: Viability Assessment in the Tox21 Thyroid Hormone Receptor beta Retinoid X Receptor alpha (RXRa) Antagonism Beta-lactamase (BLA) Follow-Up Assay (AID 2283979). The method, boiled down:
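RXRa-bla HEK293T cells (2,500/well, phenol red-free DMEM, 2% charcoal-stripped FBS) were attached 5 h, then exposed to compounds at 11 concentrations in triplicate for 16 h at 37C. Viability measured by CellTiter-Glo ATP luminescence, bidirectional fitting versus DMSO.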

Records with an inconclusive call do not appear. Active and inactive are the calls of the source. The calls were made as follows: active = hit-call score of the fitted dose curve at least 0.9, where 1 is the maximum; inconclusive = response in the unintended direction; inactive = score below 0.9.

As usually defined, the AC50 is the concentration at which the activity in the assay is half-maximal.

Chain of THRA (gene 7067) (P10827 whole entry, looked up, the tested form may be a part): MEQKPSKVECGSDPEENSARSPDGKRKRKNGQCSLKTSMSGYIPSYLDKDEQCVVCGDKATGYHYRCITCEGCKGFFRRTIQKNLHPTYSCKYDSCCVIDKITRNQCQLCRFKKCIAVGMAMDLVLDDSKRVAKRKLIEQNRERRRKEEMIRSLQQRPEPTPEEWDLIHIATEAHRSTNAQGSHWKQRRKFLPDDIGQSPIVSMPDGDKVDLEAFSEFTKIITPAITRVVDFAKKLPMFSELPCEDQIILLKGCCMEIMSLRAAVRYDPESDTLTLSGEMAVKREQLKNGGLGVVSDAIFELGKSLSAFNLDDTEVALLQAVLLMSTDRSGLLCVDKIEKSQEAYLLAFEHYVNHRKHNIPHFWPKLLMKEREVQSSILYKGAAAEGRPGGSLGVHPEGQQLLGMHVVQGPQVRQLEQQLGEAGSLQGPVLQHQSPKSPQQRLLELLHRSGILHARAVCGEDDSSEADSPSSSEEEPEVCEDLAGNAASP

For `Cc1c(Nc2ncccc2C(=O)O)cccc1C(F)(F)F`, the outcome in assay [1], in assay [2], in assay [3], in assay [4], in assay [5] and in assay [6] was inactive. Besides, the result (in [7]; in [8]; in the assay with THRA (gene 7067); with THRB (gene 7068) [9]; in [10]; with THRB (gene 7068) [11]) was inactive. Further, in assay [12], the call was inactive.

For `O=C(c1ccccc1)c1ccc2n1CCC2C(=O)O` (stereo unspecified), the molecule was classed as inactive in assay [1], in assay [2], in assay [3], in [4] and in assay [5]. For the same molecule, the half-maximal activity concentration (AC50) in assay [7] is 43.6 µM (active).

In the case of `CN1CCC(OC(=O)C(Oc2ccc(Cl)cc2)Oc2ccc(Cl)cc2)CC1`, the result in [1], in assay [2], in assay [3], in assay [4], in [5] and in [7] was inactive.

On to `CCOC(=O)c1cnc2c(cnn2CC)c1NN=C(C)C`, for which the molecule was classed as inactive in [1], in [2], in assay [3], in assay [4], in assay [5] and in assay [6]. In addition, the outcome in assay [7] was inactive.

With `CCN(CC)CCNC(=O)c1ccc(NS(C)(=O)=O)cc1`, the molecule was called inactive in assay [1], in [2], in [3], in assay [4] and in assay [6].

As for `CC(C(=O)O)c1ccc(C(=O)c2ccccc2)s1` (stereo unspecified), the outcome in [1], in assay [2], in [3], in [4], in assay [5] and in [6] was inactive. For the same molecule, the outcome in [7] was inactive.

For `CC(=O)[C@H]1CC[C@H]2[C@@H]3C=CC4=CC(=O)CC[C@@]4(C)[C@@H]3CC[C@]12C`, the result in assay [1], in [2], in assay [3], in [4], in assay [5] and in assay [6] was inactive. Further, the outcome (in assay [7]; in assay [8]; with THRA (gene 7067); with THRB (gene 7068) [11]; in assay [12]) was inactive.

Regarding `CC(C)CCCCCCN`, the molecule was called inactive in assay [1], in assay [2], in [3], in assay [4] and in assay [6].

Turning to `O=Cc1ccc([N+](=O)[O-])cc1`, the call in assay [1], in assay [2], in assay [3], in assay [4], in [5] and in assay [7] was inactive.

For the molecule `C=CCONC(CCC)=C1C(=O)CC(C)(C)C(C(=O)OC)=C1O`, the molecule was classed as inactive in [1], in assay [2], in assay [3], in assay [4], in assay [5] and in assay [7].

Consider `O=C1c2ccccc2C(=O)N1CCl`, for which the molecule was classed as inactive in assay [1], in assay [2], in assay [3], in assay [4], in [5] and in assay [6]. The outcome in assay [7] was inactive.

Turning to `COC(=O)[C@H]1[C@H]2C[C@@H]3c4[nH]c5cc(OC)ccc5c4CCN3C[C@H]2C[C@@H](OC(=O)/C=C/c2cc(OC)c(OC)c(OC)c2)[C@@H]1OC`, the result in assay [1], in [2], in [3], in [4], in [5] and in assay [6] was inactive. Also, the outcome in assay [7] was inactive.

Source of the values: PubChem BioAssay (EPA / NIEHS).
